Data on five compounds can be found in PubChem BioAssay.

Experiment [1] deals with Plasmodium falciparum Sir2 (PF13_0152, Sir2A). Description: pfSir2 binders on small-molecule microarrays, primary screen, biochemical, small-molecule microarray, 635 nm fluorescence (AID 1098).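 Also: score merges spot fluorescence intensity with its signal-to-noise ratio.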 Particulars: small-molecule microarray binding, fluorescence 635 nm; higher = more signal.
The nature of experiment [2]: small-molecule microarray binders of probe aDKK1, primary screen, biochemical, biotinylated probe, 635/667 nm fluorescence (AID 1099).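 Also: score merges 667nm spot fluorescence with signal to noise across triplicate slides.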 Particulars: higher = more signal.
Experiment [3] can be described thus: small-molecule microarray binders of probe aCHRDL2, primary screen, biochemical, biotinylated probe, 635/667 nm fluorescence (AID 1100). Particulars: higher = more signal.
The nature of experiment [4]: splicing luciferase reporter signal modulators, primary screen, spliceosome inhibition project, cell-based, HEK293, splice +/- reporter (AID 1101).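 Also: HEK293 cells carrying a splicing-competent luciferase reporter gene; test concentration not given here.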 Particulars: luminescence, 24 h, higher = more signal, called active from +8 up or from −8 down.
The target in experiment [5] is Fibroblast growth factor 10 (Homo sapiens) (UniProt O15520). Description: FGF10 binders on small-molecule microarrays, primary screen, biochemical, small-molecule microarray, 635 nm fluorescence (AID 1102). The conditions noted are these: FGF10 binding, fluorescence 635 nm, higher = more signal.
For experiment [6], the system named is glycogen synthase kinase-3 (GSK3A per assay name; protocol says GSK3B). The experiment is described as follows: GSK3 binders on small-molecule microarrays, primary screen, biochemical, small-molecule microarray, 635 nm fluorescence, GSK3A (AID 1103). Also: the record names both GSK3A and GSK3B. The conditions noted are these: small-molecule microarray binding, fluorescence 635 nm; higher = more signal.
Experiment [7] addresses Epidermal growth factor receptor (Homo sapiens) (UniProt P00533). Description: EGFR binders on small-molecule microarrays, primary screen, biochemical, small-molecule microarray, 635 nm fluorescence (AID 1104).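 Also: score merges 667 nm emission intensity with spot signal to noise over triplicate slides.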 The conditions noted are these: EGFR binding, higher = more signal.
Experiment [8] deals with Follistatin-related protein 3 (Homo sapiens) (UniProt O95633). The experiment is described as follows: FSTL3 binders on small-molecule microarrays, primary screen, biochemical, small-molecule microarray, 635 nm fluorescence (AID 1105).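 Also: score merges emission near 667 nm and signal to noise per printed spot across three slides.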 Particulars: FSTL3 binding, higher = more signal.
Experiment [9] concerns the target Dickkopf-related protein 1 (Homo sapiens) (UniProt O94907). Description: DKK1 binders on small-molecule microarrays, primary screen, biochemical, small-molecule microarray, 635 nm fluorescence scan (AID 1106).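 Also: score merges emission near 667 nm with signal to noise over three replicate slides.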 The conditions noted are these: DKK1 binding, higher = more signal.
The test system of experiment [10] is Inhibin beta A chain (activin A). Description: INHBA (activin A) binders on microarrays, primary screen, biochemical, small-molecule microarray, 635 nm fluorescence scan (AID 1107).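 Also: mouse activin A protein probed at 4.33 µg/mL on printed slides; score merges bound-protein fluorescence near 667 nm with spot signal-to-noise.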 Particulars: small-molecule microarray binding, higher = more signal.
Experiment [11] relates to Human papillomavirus type 1a protein E7 (residues 44-93). The experiment is described as follows: HPV1a E7 fragment binders on microarrays, primary screen, biochemical, small-molecule microarray, residues 44-93, 635 nm fluorescence (AID 1108).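 Also: E7 fragment applied at 1 µg/mL in TBST for 1 h at 4 C; score combines spot fluorescence with its signal to noise ratio.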 The conditions noted are these: small-molecule microarray binding, fluorescence 635 nm; higher = more signal.
Experiment [12] can be described thus: modulators of HCV replicon luciferase signal, primary screen, HCV replication inhibitor project, Huh7 cells, luciferase reporter (AID 1109).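 Also: huh7 hepatoma cells harbouring a luciferase neomycin HCV replicon reporter; luciferase luminescence as measure of HCV replicon replication; test concentration not given here.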 Particulars: 48 h, higher = more signal. Background: Replicon systems follow genome replication, usually without infectious particles.
Experiment [13] has as its target Left-right determination factor 2 (Homo sapiens) (UniProt O00292). The experiment is described as follows: LEFTY2 binders on small-molecule microarrays, primary screen, biochemical, small-molecule microarray, 635 nm fluorescence scan (AID 1110). The conditions noted are these: LEFTY2 binding, higher = more signal.
The target of experiment [14] is Calmodulin-1 (Homo sapiens) (UniProt P0DP23). The experiment is described as follows: CALM1 binders on microarrays, EGTA buffer, profiling panel, biochemical, small-molecule microarray, Cy5-labelled CALM1 (AID 1111).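 Also: labelled calmodulin applied in Tris saline Tween buffer holding calcium plus EGTA and DTT.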 Particulars: Cy5-CALM1 binding fluorescence, higher = more signal.
Experiment [15] shares this target. Description: calcium-bound CALM1 binders on microarrays, profiling panel, artefact control for SMM control-protein annotation, biochemical, small-molecule microarray, Cy5-labelled CALM1, plus calcium (AID 1112).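 Also: score merges spot fluorescence with signal to noise from triplicate slides.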 Particulars: Cy5-CALM1 binding fluorescence, higher = more signal.
Experiment [16] in a line: small-molecule microarray binders of probe aWnt5a, primary screen, biochemical, biotinylated probe, 635/667 nm fluorescence (AID 1113).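 Also: score merges 667 nm fluorescence intensity with signal-to-noise per printed feature.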 The conditions noted are these: higher = more signal.
Experiment [17] is described as follows: small-molecule microarray binders of probe aShh, primary screen, biochemical, biotinylated probe, 635/667 nm fluorescence (AID 1114).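 Also: probe is biotin-labelled aShh protein from a stem cell growth factor screen; measures binding of labelled protein to compounds printed on the slide; score merges feature fluorescence at 667 nm with signal-to-noise.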 Particulars: higher = more signal.
Experiment [18] can be described thus: small-molecule microarray binders of probe aNog, primary screen, biochemical, biotinylated probe, 635/667 nm fluorescence (AID 1115).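 Also: probe is biotinylated aNog protein used at 0.15 µg/mL for 1 h at 4 C; z-score combines 667 nm fluorescence of each spot with its signal to noise.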 The conditions noted are these: higher = more signal.
Experiment [19] deals with Torsin-1A-interacting protein 1 (Homo sapiens) (UniProt Q5JTV8). The experiment is described as follows: LAP1 binders from COS7 cell lysate, primary screen, small-molecule microarray, 635/667 nm fluorescence (AID 1116). Particulars: COS7-hLAP1 lysate binding, 635 nm fluorescence, higher = more signal.
Experiment [20] has as its target Alpha-bungarotoxin (Bungarus multicinctus) (UniProt P60615). Description: alpha-bungarotoxin binders on microarray, profiling panel, artefact control for SMM control protein annotation, biochemical, small-molecule microarray, Alexa647 label, 635/667 nm fluorescence (AID 1117). Particulars: alpha-BTX-A647 binding fluorescence, higher = more signal.

The source made the active and inactive calls.

Sequence of Fibroblast growth factor 10 (Homo sapiens) (O15520 whole entry, looked up): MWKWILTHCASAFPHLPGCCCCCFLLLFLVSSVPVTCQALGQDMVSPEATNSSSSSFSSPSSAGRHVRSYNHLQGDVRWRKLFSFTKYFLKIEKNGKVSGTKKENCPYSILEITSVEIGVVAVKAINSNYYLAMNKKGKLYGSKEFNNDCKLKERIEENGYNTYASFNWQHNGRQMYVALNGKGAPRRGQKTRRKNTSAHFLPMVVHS
Sequence of Dickkopf-related protein 1 (Homo sapiens) (O94907 whole entry, looked up): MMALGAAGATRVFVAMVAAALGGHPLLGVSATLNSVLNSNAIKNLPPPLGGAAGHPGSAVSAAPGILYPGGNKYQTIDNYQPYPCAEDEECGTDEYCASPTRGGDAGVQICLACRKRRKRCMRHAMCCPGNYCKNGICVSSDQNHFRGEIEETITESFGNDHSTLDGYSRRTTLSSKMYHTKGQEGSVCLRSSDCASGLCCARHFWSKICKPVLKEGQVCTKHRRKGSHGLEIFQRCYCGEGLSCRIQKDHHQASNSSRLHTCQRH
Sequence of Torsin-1A-interacting protein 1 (Homo sapiens) (Q5JTV8 whole entry, looked up): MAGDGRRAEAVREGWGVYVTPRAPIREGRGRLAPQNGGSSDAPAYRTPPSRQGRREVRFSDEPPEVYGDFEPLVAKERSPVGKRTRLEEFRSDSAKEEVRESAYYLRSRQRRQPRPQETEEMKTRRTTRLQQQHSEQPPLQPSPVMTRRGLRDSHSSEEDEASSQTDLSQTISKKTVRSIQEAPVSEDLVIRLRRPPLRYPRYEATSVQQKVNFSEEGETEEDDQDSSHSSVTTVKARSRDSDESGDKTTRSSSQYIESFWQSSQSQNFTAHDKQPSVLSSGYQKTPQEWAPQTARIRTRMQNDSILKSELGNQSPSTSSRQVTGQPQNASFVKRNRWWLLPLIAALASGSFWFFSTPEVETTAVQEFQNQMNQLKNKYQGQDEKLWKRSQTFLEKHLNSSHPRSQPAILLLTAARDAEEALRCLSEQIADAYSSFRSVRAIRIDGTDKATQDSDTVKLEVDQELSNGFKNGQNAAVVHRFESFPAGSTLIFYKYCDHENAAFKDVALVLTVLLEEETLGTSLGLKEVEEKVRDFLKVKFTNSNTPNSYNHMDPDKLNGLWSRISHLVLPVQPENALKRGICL
Sequence of Epidermal growth factor receptor (Homo sapiens) (P00533 whole entry, looked up): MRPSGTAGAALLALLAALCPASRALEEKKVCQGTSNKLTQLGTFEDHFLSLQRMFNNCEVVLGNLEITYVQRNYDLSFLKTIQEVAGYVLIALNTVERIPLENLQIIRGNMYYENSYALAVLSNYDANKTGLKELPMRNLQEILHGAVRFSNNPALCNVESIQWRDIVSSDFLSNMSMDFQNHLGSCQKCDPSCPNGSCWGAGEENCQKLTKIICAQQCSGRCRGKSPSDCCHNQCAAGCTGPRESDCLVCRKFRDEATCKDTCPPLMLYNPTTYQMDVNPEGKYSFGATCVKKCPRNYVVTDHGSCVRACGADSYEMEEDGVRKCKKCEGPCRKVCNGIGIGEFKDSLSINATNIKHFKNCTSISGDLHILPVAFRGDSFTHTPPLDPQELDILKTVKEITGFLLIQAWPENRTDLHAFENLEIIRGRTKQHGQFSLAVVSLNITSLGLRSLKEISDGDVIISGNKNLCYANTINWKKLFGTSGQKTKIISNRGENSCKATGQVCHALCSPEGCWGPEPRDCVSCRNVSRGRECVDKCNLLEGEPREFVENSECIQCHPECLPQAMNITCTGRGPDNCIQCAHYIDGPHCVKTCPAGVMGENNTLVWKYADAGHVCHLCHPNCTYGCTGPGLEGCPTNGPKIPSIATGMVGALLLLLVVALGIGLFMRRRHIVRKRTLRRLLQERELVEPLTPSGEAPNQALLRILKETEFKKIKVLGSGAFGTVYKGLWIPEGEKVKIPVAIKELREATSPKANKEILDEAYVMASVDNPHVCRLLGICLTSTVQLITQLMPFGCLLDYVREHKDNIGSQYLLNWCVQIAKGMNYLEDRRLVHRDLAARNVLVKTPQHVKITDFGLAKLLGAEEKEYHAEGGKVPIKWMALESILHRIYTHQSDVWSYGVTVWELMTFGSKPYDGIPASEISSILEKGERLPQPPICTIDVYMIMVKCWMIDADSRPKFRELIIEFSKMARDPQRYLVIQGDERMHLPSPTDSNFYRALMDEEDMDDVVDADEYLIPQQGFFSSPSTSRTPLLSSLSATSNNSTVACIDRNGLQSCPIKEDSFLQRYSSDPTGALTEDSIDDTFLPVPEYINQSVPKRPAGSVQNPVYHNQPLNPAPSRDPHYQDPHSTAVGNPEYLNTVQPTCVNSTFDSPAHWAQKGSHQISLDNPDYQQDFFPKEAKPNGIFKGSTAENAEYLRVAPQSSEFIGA
Sequence of Left-right determination factor 2 (Homo sapiens) (O00292 whole entry, looked up): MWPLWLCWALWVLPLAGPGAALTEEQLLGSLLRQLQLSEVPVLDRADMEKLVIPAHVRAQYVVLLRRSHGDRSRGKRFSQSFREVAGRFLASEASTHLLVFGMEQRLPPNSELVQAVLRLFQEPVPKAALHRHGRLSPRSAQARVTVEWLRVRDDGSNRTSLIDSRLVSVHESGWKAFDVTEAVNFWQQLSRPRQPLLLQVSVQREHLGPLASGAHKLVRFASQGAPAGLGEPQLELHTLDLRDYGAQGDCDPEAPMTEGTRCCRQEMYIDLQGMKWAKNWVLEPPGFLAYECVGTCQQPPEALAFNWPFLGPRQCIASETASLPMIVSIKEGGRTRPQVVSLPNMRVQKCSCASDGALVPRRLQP
Sequence of Follistatin-related protein 3 (Homo sapiens) (O95633 whole entry, looked up): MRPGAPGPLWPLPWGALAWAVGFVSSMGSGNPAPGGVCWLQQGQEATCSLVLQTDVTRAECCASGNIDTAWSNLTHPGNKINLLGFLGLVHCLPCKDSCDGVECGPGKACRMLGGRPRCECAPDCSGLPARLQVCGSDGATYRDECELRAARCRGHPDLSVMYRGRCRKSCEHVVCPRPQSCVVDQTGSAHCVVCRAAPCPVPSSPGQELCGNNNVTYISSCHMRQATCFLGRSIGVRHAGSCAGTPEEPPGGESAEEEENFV
Sequence of Alpha-bungarotoxin (Bungarus multicinctus) (P60615 whole entry, looked up): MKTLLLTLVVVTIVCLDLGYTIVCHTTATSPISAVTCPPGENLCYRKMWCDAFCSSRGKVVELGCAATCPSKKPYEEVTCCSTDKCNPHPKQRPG

Take `COC(=O)[C@@]1(Cc2ccc(OC)cc2)[C@H]2c3cc(C(=O)N4CCCC4)n(CCc4ccc(O)c(O)c4)c3C[C@H]2CN1C(=O)c1ccccc1`: the composite z-score in [1] is 1.49; in [2] it was 0.845; in experiment [3], 1.35; in experiment [5], 0.0136; in [6], 0.0777; in experiment [7] it was -0.352. In addition, the composite z-score in [8] was -0.269; in [9], -0.45; in [10], 1.76; in [11], -1.4; in [13], -0.618; in experiment [14] it was 1.39. For the same compound, the composite z-score in experiment [15] was 0.679; in [16] it was -0.0057; in [17], -0.0977; in experiment [18], 1.12; in experiment [19], 2.24; in experiment [20] it was 0.0407. Moreover, the figures for the z-score in experiment [4] and in [12] were -0.73 (inactive) and -1.1, respectively.

As to `C=CC1c2cc(O)c(OC)cc2CCN1Cc1cccc(OC(F)(F)F)c1` (stereo not given), the composite z-score is -0.128 in experiment [1]; -0.0819 in experiment [2]; 0.516 in [3]; -0.438 in experiment [5]; -0.765 in [6]; -0.417 in [7]. Also, the composite z-score in experiment [8] is 0.0396; in experiment [9] it was -0.0102; in [10], 1.64; in [11], 0.625; in experiment [13] it was -0.154; in experiment [14], 0.667. Besides, the composite z-score is -0.566 in experiment [15]; -0.175 in experiment [16]; -0.0146 in [17]; -0.483 in experiment [18]; 0.828 in experiment [19]; 0.39 in [20]. Further, the values for the z-score in experiment [4] and in experiment [12] were -0.918 (inactive) and -1.79, respectively.

Turning to `NC(=O)NCC#Cc1ccc2c(c1)[C@]1(C(=O)N2)[C@H](C(=O)O)[C@H]2C(=O)O[C@H](c3ccccc3)[C@H](c3ccccc3)N2[C@@H]1c1ccc(O)cc1`, the composite z-score in [1] is 0.783; in experiment [2], 1.18; in [3], 1.24; in [5] it was 0.295; in experiment [6] it was -0.576; in [7], -0.16. Further, the composite z-score in experiment [8] was 1.28; in experiment [9], 0.181; in [10], 1.25; in [11], 0.443; in experiment [13], -0.317; in experiment [14] it was 1.6. Moreover, the composite z-score in experiment [15] is 0.717; in [16] it was 0.216; in experiment [17] it was 0.346; in experiment [18], 1.61; in experiment [19], 0.412; in [20], 1.5. Also, the z-score in experiment [4] is 0.72 (inactive); in experiment [12], -0.539.

`CC(C)=CCCC(C)=CC(O)C1C=CC2C(=O)N(c3ccccc3)C(=O)C2N1Nc1ccc(C(C)C)cc1` (stereo not given): the composite z-score in experiment [1] was 0.855; in experiment [2], -0.0008; in [3], 0.816; in experiment [5], 0.691; in [6], 0.615; in [7] it was -0.0514. In addition, the composite z-score in experiment [8] is 0.966; in experiment [9], -0.609; in [10], 0.583; in [11], 1.45; in experiment [13] it was -0.0675; in [14], 0.943. For the same compound, the composite z-score is 0.415 in experiment [15]; 0.163 in experiment [16]; 0.0839 in experiment [17]; 1.6 in experiment [18]; 0.203 in experiment [19]; 0.925 in experiment [20]. For the same compound, the figures for the z-score in experiment [4] and in experiment [12] were 0.433 (inactive) and -0.0821, respectively.

Consider `O=C(NCc1ccccc1)[C@@H]1c2ccccc2C(=O)N(C2Cc3ccccc3C2)[C@H]1c1ccc(CO)cc1`, for which the composite z-score in experiment [1] was 0.81; in [2], 0.689; in experiment [3], 1.01; in experiment [5] it was 0.732; in experiment [6] it was 0.737; in experiment [7], -0.318. Also, the composite z-score in [8] was 0.475; in experiment [9], 0.0698; in experiment [10], 0.344; in experiment [11], -0.146; in experiment [13] it was -0.322; in [14], 0.158. In addition, the composite z-score in experiment [15] is 0.229; in experiment [16] it was -0.101; in experiment [17], 0.194; in [18] it was 1.13; in experiment [19] it was 0.628; in experiment [20], 1.22. The z-score in [4] was -0.0178 (inactive); in experiment [12], -0.51.
